The record followed here is PubChem BioAssay (NCATS).

Results filed as inconclusive are left out. Activity calls are given as the source filed them. Unless noted, calls come from the whole dose curve.

Assay [1] is described as follows: Validation screen for inhibitors of Lassa infection (AID 463096). Note: potency is the fitted concentration of half-maximal effect.
Assay [2] can be described thus: Inducers of the Endoplasmic Reticulum Stress Response (ERSR) in human glioma: Validation (AID 504836; active = well fitted curve in the direction sought with a large enough effect; note: 0% is about no effect). An outline of the steps:
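Stably transfected U87-MG human glioma cells carrying a GRP78-based luminescent sensor were seeded at 1000 cells/well, pin-dosed with compounds and incubated 16 h. Luciferase reagent was then added, and end-point luminescence was read after 10 min at room temperature.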

Assay [3] in a line: qHTS for Inhibitors of the Functional Ribonucleoprotein Complex (vRNP) of Lassa (LASV) Arenavirus: Viability assay - alamar blue signal for LASV Primary Screen (AID 1347083; calls by dose curve; tested in HEK293 reporter line; note: nearly all actives have a fitted effect of over 80% in size; note: potency is the fitted concentration of half-maximal effect). On the technique in general: In qHTS, concentration-response curves come from the screen itself.
Assay [4] is described as follows: qHTS for Inhibitors of the Functional Ribonucleoprotein Complex (vRNP) of Lymphocytic Choriomeningitis Arenaviruses (LCMV): Viability assay - alamar blue signal for LCMV Primary Screen (AID 1347085; calls by dose curve; tested in HEK293 reporter line; note: nearly all actives have a fitted effect of over 80% in size; note: potency is the fitted concentration of half-maximal effect).
Assay [5] concerns the target Nucleoprotein (Lymphocytic choriomeningitis virus (strain Armstrong)) (UniProt P09992). Briefly: qHTS for Inhibitors of the Functional Ribonucleoprotein Complex (vRNP) of Lymphocytic Choriomeningitis Arenaviruses (LCMV): LCMV Primary Screen - GLuc reporter signal (AID 1347086). For activity change, negative = inhibition: % is set by controls: 0 for no effect and ±100 for the full control effect. Note: nearly all actives have a fitted effect of over 70% in size. Note: potency is the fitted concentration of half-maximal effect.
The nature of assay [6]: qHTS profiling of the MIPE4 collection as inhibitors of Plasmodium falciparum (3D7) proliferation (AID 743344; call rule not given here;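 note: scaled between DMSO vehicle wells and 0.29 µM artemisinin as full inhibition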). The note with it: P. falciparum 3D7 in erythrocytes, SYBR Green DNA fluorescence, 72 h; at 28.5 µM (top of the series) unless noted. In a few lines: (§1)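 Erythrocytes infected with P. falciparum (0.3% parasitemia, 2.5% hematocrit) incubated with compounds 72 h at 37 C, 5% CO2. Lysis with saponin/Triton buffer containing SYBR Green I, overnight at room temperature in the dark; DNA fluorescence (485/535 nm) normalised to 0.29 uM artemisinin and DMSO.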

Assay [7] is described as follows: qHTS profiling of the MIPE4 collection as inhibitors of Plasmodium falciparum (DD2) proliferation (AID 743345; call rule not given here). Particulars: P. falciparum Dd2 in erythrocytes, SYBR Green DNA, 72 h; at 28.5 µM (top of the series) unless noted. An outline of the steps:
as §1

Assay [8] can be described thus: Primary qHTS to identify inhibitors of SARS-CoV-2 cell entry (AID 1645846). Note: nearly all actives have a fitted effect of over 45% in size. Note: potency is the fitted concentration of half-maximal effect. Particulars: activity change, negative = inhibition: at 57.1 µM (top of the series) unless noted. In a few lines: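 HEK293-ACE2 (Expi293F, stable hACE2), 1500 cells/well, o/n 37C; cpd 23 nL pin, 1 h; MLV-PP w/ SARS-CoV-2-S (Wuhan-Hu-1, Δ19 C-term); 48 h 37C; Bright-Glo luminescence; normalized vs S-PP and bald PP.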

Assay [9] in a line: VSVG counterscreen qHTS to identify inhibitors of SARS-CoV-2 cell entry (AID 1645847). Note: potency is the fitted concentration of half-maximal effect; nearly all actives have a fitted effect of over 65% in size. In a few lines: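 Expi293F/hACE2 cells, overnight plating; cpd 1 h, 37C/5% CO2; + VSV-G PP (MLV pseudotyping), 48 h; supernatant removed, Bright-Glo luciferase read. Norm: VSV-G PP and bald PP wells.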
For orientation: Counterscreens check selectivity or assay interference.

Assay [10] is described as follows: Cytotoxicity counterscreen for inhibitors of SARS-CoV-2 cell entry (AID 1645845). Note: nearly all actives have a fitted effect of over 50% in size. Note: potency is the fitted concentration of half-maximal effect. In a few lines: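 Expi293F/hACE2 cells seeded overnight; cpd pin-transferred in DMSO, 1 h preincubation, + media, 48 h 37 C 5% CO2; ATPLite 1step luminescence; normalized to cells and no cells.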
Assay [11] is described as follows: Confirmatory qHTS for VERO E6 Cytotoxicity Assay: Counterscreen for SARS-CoV-2 CPE Assay (AID 1508605). Note: % is set by controls: 0 for no effect and ±100 for the full control effect; nearly all actives have a fitted effect of over 60% in size.
Assay [12] in a line: Confirmatory qHTS for activators (rescue) of SARS-CoV-2 Cytopathic Effect (CPE) (AID 1508606). Note: 0% is about no effect; nearly all actives have a fitted effect of over 70% in size.
A short description of assay [13]: qHTS profiling of the MIPE4 collection as inhibitors of Plasmodium falciparum (DD2) proliferation (Rep 2) (AID 743346; call rule not given here). The note with it: P. falciparum Dd2 in erythrocytes, SYBR Green DNA, 72 h; at 28.5 µM (top of the series) unless noted. An outline of the steps:
as §1

Assay [14] can be described thus: Primary qHTS for Huh7 cytotoxicity: counterscreen for inhibitors of MERS-S pseudotyped particle cell entry (AID 1479147). Note: % is set by controls: 0 for no effect and ±100 for the full control effect. The note with it: outcome: dose series up to 57.1 µM unless noted.
Assay [15] is described as follows: Primary qHTS for Vero E6 cytotoxicity: counterscreen for inhibitors of SARS-S pseudo-typed particle cell entry (AID 1479150). Particulars: outcome: dose series up to 57.1 µM unless noted.
The nature of assay [16]: Primary qHTS for inhibitors of SARS-S pseudo-typed particle cell entry (AID 1479145). Note: nearly all actives have a fitted effect of over 45% in size.
Assay [17] is described as follows: Primary qHTS for inhibitors of MERS-S pseudo-typed particle cell entry (AID 1479149). Note: nearly all actives have a fitted effect of over 60% in size.

Nucleoprotein (Lymphocytic choriomeningitis virus (strain Armstrong)), sequence (P09992 whole entry, looked up): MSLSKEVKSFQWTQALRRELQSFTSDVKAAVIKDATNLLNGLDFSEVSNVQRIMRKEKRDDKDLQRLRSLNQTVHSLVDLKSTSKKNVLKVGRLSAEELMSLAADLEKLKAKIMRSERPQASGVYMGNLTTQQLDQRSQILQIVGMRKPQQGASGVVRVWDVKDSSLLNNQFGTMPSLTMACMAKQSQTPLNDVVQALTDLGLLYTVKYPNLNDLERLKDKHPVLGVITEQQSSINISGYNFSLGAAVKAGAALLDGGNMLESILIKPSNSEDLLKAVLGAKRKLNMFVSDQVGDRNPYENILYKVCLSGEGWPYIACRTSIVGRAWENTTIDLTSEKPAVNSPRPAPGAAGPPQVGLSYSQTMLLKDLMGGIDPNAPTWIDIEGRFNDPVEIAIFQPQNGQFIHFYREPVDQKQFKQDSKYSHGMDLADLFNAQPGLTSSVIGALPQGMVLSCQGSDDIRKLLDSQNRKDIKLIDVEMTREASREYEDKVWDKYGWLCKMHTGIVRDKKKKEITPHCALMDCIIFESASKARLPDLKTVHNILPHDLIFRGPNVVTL

Consider `N#CC(=C(\N)Sc1ccccc1N)/C(C#N)=C(/N)Sc1ccccc1N`, for which the Potency in assay [1] was 0.794 µM (active). Also, the call in assay [2] was inactive. Also, the Potency entry in assay [3], in assay [4] and in assay [5] was “inactive” throughout.

With `C=CC(=O)Nc1cccc(Oc2nc(Nc3ccc(N4CCN(C)CC4)cc3)ncc2Cl)c1`, the Potency was 2.73 µM (active) in assay [3] and 1.72 µM (active) in assay [4]. In assay [5], the Potency entry was “inactive”.

The molecule `COc1cc([C@@H]2c3cc4c(cc3[C@H](O)[C@H]3COC(=O)[C@@H]23)OCO4)cc(OC)c1OC` showed a parasite growth, % of DMSO control in assay [6] of 52.9%. This molecule also registered a parasite growth remaining, % of DMSO control (lower = more inhibition) in [7] of 78.3%. For the same molecule, the Potency was 0.193 µM (active) in assay [3]; 0.344 µM (active) in assay [4]; 1.09 µM (active) in assay [5]; 1.26 µM (active) in assay [8]; 1.71 µM (active) in assay [9].

For the molecule `O=C(O)Cn1nnc(-c2cc(N3CCC(Oc4cc(F)ccc4Br)CC3)no2)n1`, the Potency in assay [3] was 1.53 µM (active); in [4], 1.72 µM (active); in assay [5], 2.73 µM (active); in assay [10], 3.55 µM (active). In assay [8], the activity change, negative = inhibition is -56.8%.

As for `NCC(=O)Nc1ccc(-n2nc(C(F)(F)F)cc2-c2ccc3c(ccc4ccccc43)c2)cc1`, the Potency in [3] was 19.3 µM (active); in assay [4] it was 10.9 µM (active); in assay [5], 1.72 µM (active); in [9], 6.07 µM (active).

As for `CCOC(=O)N1CCN([N+]([O-])=NOc2ccc([N+](=O)[O-])cc2C#N)CC1`, the Potency in assay [3] was 10.9 µM (active). Moreover, the Potency entry in [4] and in assay [5] was “inactive” throughout.

As for `COc1cc(Nc2nc3ccccc3nc2NS(=O)(=O)c2ccc(NC(=O)c3ccc(C)c(OC)c3)cc2)cc(OC)c1`, the Potency in assay [3] is 21.7 µM (active); in [4], 13.7 µM (active); in assay [5] it was 27.3 µM (active). For the same molecule, the Potency entry in [11], in assay [12], in assay [10] and in assay [8] was “inactive” throughout.

Regarding `COc1cc(-c2nn(C3CCC(N4CCN(C(C)=O)CC4)CC3)c3ncnc(N)c23)ccc1NC(=O)c1cc2ccccc2n1C` (configuration not stated), the figures for the Potency in [3], in [4] and in [5] were 0.863 µM (active), 0.968 µM (active) and 0.685 µM (active), respectively. The Potency result in [10] is “inactive”.

Regarding `O=C(Nc1ncc(-c2cc(C(F)F)nn2-c2c(Cl)cccc2Cl)s1)C1CC1`, the Potency was 0.968 µM (active) in [3], 1.09 µM (active) in [4], 3.85 µM (active) in assay [5] and 1.36 µM (active) in assay [9].

In the case of `COCCOC(=O)C1=C(C)NC2=C(C(=O)CC(c3ccccc3OC)C2)C1c1cccc(O)c1` (configuration not stated), the Potency in assay [3] was 17.2 µM (active); in assay [4] it was 10.9 µM (active); in assay [5] it was 15.3 µM (active). For the same molecule, in [10], the Potency result is “inactive”.

Regarding `CCCCCCOC(=O)N=C(N)c1ccc(NCc2nc3cc(C(=O)N(CCC(=O)OCC)c4ccccn4)ccc3n2C)cc1`, the Potency result in assay [3], in assay [4] and in assay [5] was “inactive” throughout.

Take `Cn1cc(C=CC(=O)c2cccc(F)c2)cc1C=CC(=O)NO`: the Potency in assay [3] is 17.2 µM (active); in assay [4], 17.2 µM (active); in [5], 13.7 µM (active).

As for `CCOc1cc2ncc(C#N)c(Nc3ccc(OCc4ccccn4)c(Cl)c3)c2cc1NC(=O)C=CCN(C)C`, the Potency in assay [3] was 1.37 µM (active); in assay [4], 0.769 µM (active); in [5] it was 1.53 µM (active).

On to `NC(=O)c1ncn([C@@H]2O[C@H](CO)[C@@H](O)[C@@H]2O)n1`, for which the parasite growth, % of DMSO control in assay [6] was 91.7%. In assay [7], this molecule came in with a parasite growth remaining, % of DMSO control (lower = more inhibition) of 90.2%. In [13], this molecule came in with a parasite growth, % of control (lower = inhibition) of 53.8%. Also, the Potency result in assay [3] and in [4] was “inactive” each time.

Turning to `COc1cc(/C=C(\C#N)C(=O)Nc2nnc(C(F)(F)F)s2)ccc1OCc1ccc(C(F)(F)F)cc1C(F)(F)F`, the result in assay [2] was inactive. The Potency result in assay [3], in assay [4], in assay [10] and in [8] was “inactive” each time.

As for `CCN(CC)Cc1ccc2cc(COC(=O)Nc3ccc(C(=O)NO)cc3)ccc2c1`, the Potency in assay [3] was 15.3 µM (active); in assay [4], 6.85 µM (active); in assay [10] it was 10 µM (active).

Turning to `COc1cc([C@@H]2c3cc4c(cc3[C@@H](O[C@@H]3O[C@@H]5CO[C@@H](C)O[C@@H]5[C@H](O)[C@@H]3O)[C@H]3COC(=O)[C@H]23)OCO4)cc(OC)c1O`, the figures for the Potency in assay [3], in assay [4] and in assay [9] were 2.17 µM (active), 2.17 µM (active) and 0.383 µM (active), respectively. The result in [14] and in assay [15] was inactive.

Turning to `C[C@H](NCc1ccc(OCc2cccc(F)c2)cc1)C(N)=O`, the Potency in assay [3] is 21.7 µM (active); in assay [4], 38.5 µM (active). Further, the Potency result in assay [16], in assay [17] and in assay [8] was “inactive” in each case. Also, the molecule was called inactive in assay [14] and in assay [15].

For `N#Cc1c(NC(=O)c2cccc3ccccc23)sc2c1CCCC2`, the Potency was 0.769 µM (active) in assay [3], 1.09 µM (active) in assay [4] and 0.764 µM (active) in assay [9]. For the same molecule, the activity change, negative = inhibition in assay [8] is -63.8%.

Regarding `Cc1cc(C(C)Nc2ccccc2)c2nc(N3CCOCC3)cc(=O)n2c1` (configuration not stated), the Potency in [3] is 1.93 µM (active); in assay [4] it was 0.544 µM (active). Moreover, in [10], the Potency result is “inactive”.
